# Inconclusive results are not listed. Calls of active or inactive are those of the source. The calls were made as follows, unless noted: active = hit-call score of the fitted dose curve at least 0.9, where 1 is the maximum; inconclusive = response in the unintended direction; inactive = score below 0.9.
# Columns and labels:
# [1] = target: Cellular tumor antigen p53 (Homo sapiens) (UniProt P04637); experiment: TOX21_p53_BLA_p2_ratio: Tox21 HCT-116 p53 Agonism Beta-lactamase Assay, Ratio, Phase 2 (AID 2283592)
# Outline: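 HCT116 cells carrying a p53-responsive beta-lactamase reporter were plated, incubated 5 h at 37C, then dosed with compounds in DMSO (217-fold dilution) for 16 h. CCF4-AM substrate was added for 2 h at room temperature; the 460/530 nm emission ratio gave gain-of-signal activity relative to DMSO.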
# [2] = TOX21_p53_BLA_p3_viability: Viability Assessment in the Tox21 HCT-116 p53 Agonism Beta-lactamase Assay, Phase 3 (AID 2283593);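 also: cells exposed to compound for 16 h before reading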
# Outline: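 HCT-116 cells (4000/well) rested 5 h at 37C, then got DMSO compounds by pin tool (217-fold dilution) for 16 h at 37C, 5% CO2. After the bla read, CellTiter-Glo was added and luminescence read at 30 min, room temperature.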
# [3] = target: Cellular tumor antigen p53 (Homo sapiens) (UniProt P04637); experiment: TOX21_p53_BLA_p3_ratio: Tox21 HCT-116 p53 Agonism Beta-lactamase Assay, Ratio, Phase 3 (AID 2283596)
# Outline: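 HCT116 p53-bla cells (4000/well) given compound in DMSO (217-fold dilution) after 5 h, incubated 16 h at 37C. CCF4-AM substrate 2 h at room temperature; 460/530 nm emission ratio, gain fitted against DMSO.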
# [4] = target: Cellular tumor antigen p53 (Homo sapiens) (UniProt P04637); experiment: TOX21_p53_BLA_p5_ratio: Tox21 HCT-116 p53 Agonism Beta-lactamase Assay, Ratio, Phase 5 (AID 2283599)
# Outline: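 HCT-116 cells carrying a p53-inducible beta-lactamase reporter were seeded at 4000 cells/well and dosed after 5 h with compound in DMSO (217-fold dilution). After 16 h at 37C, CCF4-AM substrate was added for 2 h, and the 460/530 nm emission ratio was scored as gain-of-signal versus DMSO.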
# [5] = TOX21_p53_BLA_p5_viability: Viability Assessment in the Tox21 HCT-116 p53 Agonism Beta-lactamase Assay, Phase 5 (AID 2283600)
# Outline: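 Cells were plated at 4000/well, rested 5 h at 37C, then given compounds in DMSO (217-fold dilution) for 16 h at 37C, 5% CO2. Following the CCF4-AM beta-lactamase read, CellTiter-Glo was added and luminescence was read after 30 min at room temperature.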
# [6] = target: Cellular tumor antigen p53 (Homo sapiens) (UniProt P04637); experiment: TOX21_p53_BLA_p4_ratio: Tox21 HCT-116 p53 Agonism Beta-lactamase Assay, Ratio, Phase 4 (AID 2283601)
# Outline: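 HCT116 cells carrying an inducible beta-lactamase reporter were plated at 4000 cells/well, rested 5 h, then exposed to compounds in DMSO (217-fold dilution) for 16 h at 37C. CCF4-AM substrate was loaded 2 h at room temperature; 460/530 nm emission ratio scored gain-of-signal versus DMSO.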
# [7] = target: Thyroid hormone receptor alpha (Rattus norvegicus) + Thyroid hormone receptor beta (Rattus norvegicus) (UniProt P18113+P63059); experiment: TOX21_TR_LUC_GH3_Agonist_Followup: Tox21 GH3 Thyroid Hormone Receptor Agonism Luciferase Follow-Up Assay (AID 2283939)
# Outline: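 Rat GH3 cells (1,500/well) in serum-free assay medium, treated with 15-point series, 92 uM to 5 nM final, for 24 h at 37C. Luciferase via ONE-Glo luminescence; gain of signal fitted against DMSO, T3 positive control.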
# THRA (gene 7067) = THRA (gene 7067) (UniProt P10827); experiment: TOX21_TRA_COA_Agonist_Followup_ratio: Tox21 Thyroid Hormone Receptor alpha Agonism through Coactivator Recruitment Follow-Up Assay, Ratio (AID 2283948; active = hit-call score of the fitted dose curve at least 0.9, where 1 is the maximum; inactive = score below 0.9)
# Outline: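 Read-out is the 520/495 nm emission ratio (ex 340 nm), scaled between DMSO-only wells as 0% and T3 wells as 100%. It reflects fluorescein-SRC-2 peptide recruitment to GST-TRα LBD detected via terbium anti-GST antibody.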
# THRB (gene 7068) [8] = target: THRB (gene 7068) (UniProt P10828); experiment: TOX21_TRB_BLA_Agonist_Followup_ratio: Tox21 Thyroid Hormone Receptor beta Agonism Beta-lactamase (BLA) Follow-Up Assay, Ratio (AID 2283954)
# Outline: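 Human TRβ LBD–GAL4 DBD fusion in GeneBLAzer UAS-bla HEK293T cells; 11 concentrations in triplicate, 18 h at 37°C/5% CO2, T3 as agonist control. CCF4-AM substrate 2 h at room temperature; 460:530 nm ratio fitted for gain of signal versus DMSO.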
# THRB (gene 7068) [9] = target: THRB (gene 7068) (UniProt P10828); experiment: TOX21_TRB_COA_Agonist_Followup_ratio: Tox21 Thyroid Hormone Receptor beta Agonism through Coactivator Recruitment Follow-Up Assay, Ratio (AID 2283963; active = hit-call score of the fitted dose curve at least 0.9, where 1 is the maximum; inactive = score below 0.9)
# Outline: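 First, the GST-fused TRβ ligand-binding domain (5.0 nM) was incubated with test compound in 0.10% BSA. Next, fluorescein-tagged SRC-2 peptide (200 nM) and terbium anti-GST antibody (2 nM) were added. Finally, TR-FRET emission ratios were normalized against DMSO and T3 controls.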
# [10] = target: Retinoic acid receptor RXR-alpha (Homo sapiens) (UniProt P19793); experiment: TOX21_TR_RXR_BLA_Agonist_Followup_ratio: Tox21 Thyroid Hormone Receptor beta Retinoid X Receptor alpha (RXRa) Agonism Beta-lactamase (BLA) Follow-Up Assay, Ratio (AID 2283968)
# Outline: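 This follow-up tests whether responses seen in the TR GH3 luciferase agonist screen are specific, using a GAL4-driven beta-lactamase reporter for RXRa in HEK293T cells. Compound exposure lasts 16 h; signal is the cleaved/uncleaved substrate ratio.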
# [11] = TOX21_p53_BLA_p4_viability: Viability Assessment in the Tox21 HCT-116 p53 Agonism Beta-lactamase Assay, Phase 4 (AID 2283597);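 also: hits lower the luminescence signal meaning cytotoxicity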
# Outline: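 HCT116 p53-bla cells (4000/well) rested 5 h at 37C, then received compounds in DMSO (217-fold dilution) for 16 h at 37C, 5% CO2. CellTiter-Glo was added after the CCF4-AM read, and luminescence was read after 30 min at room temperature.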
# Cellular tumor antigen p53 (Homo sapiens), sequence (P04637 whole entry, looked up): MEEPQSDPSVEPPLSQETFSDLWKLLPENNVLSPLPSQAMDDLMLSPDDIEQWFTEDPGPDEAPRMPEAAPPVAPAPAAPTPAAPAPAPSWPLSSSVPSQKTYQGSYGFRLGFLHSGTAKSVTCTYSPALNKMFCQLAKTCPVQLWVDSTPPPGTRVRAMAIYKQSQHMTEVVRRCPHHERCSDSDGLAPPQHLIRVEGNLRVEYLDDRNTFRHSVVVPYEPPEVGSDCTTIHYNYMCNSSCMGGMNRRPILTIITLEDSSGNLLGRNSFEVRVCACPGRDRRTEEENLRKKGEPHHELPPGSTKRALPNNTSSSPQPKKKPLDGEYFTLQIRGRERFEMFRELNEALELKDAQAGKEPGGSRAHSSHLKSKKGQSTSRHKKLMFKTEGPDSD
# THRB (gene 7068), sequence (P10828 whole entry, looked up, the tested form may be a part): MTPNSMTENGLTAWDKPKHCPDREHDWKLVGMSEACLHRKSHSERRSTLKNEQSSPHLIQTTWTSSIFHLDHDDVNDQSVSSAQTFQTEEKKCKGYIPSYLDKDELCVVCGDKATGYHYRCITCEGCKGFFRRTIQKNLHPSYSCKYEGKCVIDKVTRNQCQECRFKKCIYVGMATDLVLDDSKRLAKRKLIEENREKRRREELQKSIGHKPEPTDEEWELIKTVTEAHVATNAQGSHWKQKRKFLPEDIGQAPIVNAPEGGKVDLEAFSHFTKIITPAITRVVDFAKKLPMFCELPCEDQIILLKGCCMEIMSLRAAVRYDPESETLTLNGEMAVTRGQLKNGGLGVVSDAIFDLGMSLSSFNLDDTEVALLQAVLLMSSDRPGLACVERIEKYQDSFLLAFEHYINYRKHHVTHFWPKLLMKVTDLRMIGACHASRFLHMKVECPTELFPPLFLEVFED
# Retinoic acid receptor RXR-alpha (Homo sapiens), sequence (P19793 whole entry, looked up, the tested form may be a part): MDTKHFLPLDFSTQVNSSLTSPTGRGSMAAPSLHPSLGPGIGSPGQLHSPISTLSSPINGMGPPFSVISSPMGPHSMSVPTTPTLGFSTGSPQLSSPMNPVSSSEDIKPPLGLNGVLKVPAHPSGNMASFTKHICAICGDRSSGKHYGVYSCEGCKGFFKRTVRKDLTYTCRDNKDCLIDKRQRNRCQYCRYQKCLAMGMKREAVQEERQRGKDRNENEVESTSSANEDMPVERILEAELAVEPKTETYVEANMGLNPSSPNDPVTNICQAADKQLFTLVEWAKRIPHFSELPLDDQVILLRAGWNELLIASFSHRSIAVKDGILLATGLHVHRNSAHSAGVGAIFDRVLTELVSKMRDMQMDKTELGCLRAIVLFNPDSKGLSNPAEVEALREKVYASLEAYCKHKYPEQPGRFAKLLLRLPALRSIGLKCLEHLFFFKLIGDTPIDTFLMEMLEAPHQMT
# Thyroid hormone receptor alpha (Rattus norvegicus) + Thyroid hormone receptor beta (Rattus norvegicus), sequence (P63059 whole entry, looked up): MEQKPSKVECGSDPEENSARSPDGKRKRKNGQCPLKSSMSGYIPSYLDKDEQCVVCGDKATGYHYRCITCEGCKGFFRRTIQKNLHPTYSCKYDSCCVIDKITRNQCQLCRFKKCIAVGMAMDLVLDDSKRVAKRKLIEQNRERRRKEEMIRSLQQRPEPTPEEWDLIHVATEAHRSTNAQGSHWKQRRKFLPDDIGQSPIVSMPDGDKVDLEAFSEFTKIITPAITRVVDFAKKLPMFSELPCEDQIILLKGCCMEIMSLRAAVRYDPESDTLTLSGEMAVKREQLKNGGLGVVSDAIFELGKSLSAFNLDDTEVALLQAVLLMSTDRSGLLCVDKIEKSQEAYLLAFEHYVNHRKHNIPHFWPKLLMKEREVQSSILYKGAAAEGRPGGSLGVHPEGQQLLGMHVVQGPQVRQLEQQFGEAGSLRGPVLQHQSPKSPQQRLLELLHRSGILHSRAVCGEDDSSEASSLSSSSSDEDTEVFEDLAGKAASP
# Thyroid hormone receptor alpha (Rattus norvegicus) + Thyroid hormone receptor beta (Rattus norvegicus), sequence (P18113 whole entry, looked up): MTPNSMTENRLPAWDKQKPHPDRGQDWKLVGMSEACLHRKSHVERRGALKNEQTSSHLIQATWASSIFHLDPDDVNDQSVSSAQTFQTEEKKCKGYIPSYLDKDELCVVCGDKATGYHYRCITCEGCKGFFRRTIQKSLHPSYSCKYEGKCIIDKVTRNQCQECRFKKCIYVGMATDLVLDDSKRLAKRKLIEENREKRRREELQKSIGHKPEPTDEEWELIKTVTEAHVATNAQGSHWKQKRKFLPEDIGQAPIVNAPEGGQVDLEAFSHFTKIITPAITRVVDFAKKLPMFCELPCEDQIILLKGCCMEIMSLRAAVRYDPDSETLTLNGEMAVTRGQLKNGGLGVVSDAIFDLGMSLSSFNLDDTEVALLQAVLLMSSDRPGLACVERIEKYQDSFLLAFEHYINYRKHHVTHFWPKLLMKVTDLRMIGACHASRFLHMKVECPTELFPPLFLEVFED
# THRA (gene 7067), sequence (P10827 whole entry, looked up, the tested form may be a part): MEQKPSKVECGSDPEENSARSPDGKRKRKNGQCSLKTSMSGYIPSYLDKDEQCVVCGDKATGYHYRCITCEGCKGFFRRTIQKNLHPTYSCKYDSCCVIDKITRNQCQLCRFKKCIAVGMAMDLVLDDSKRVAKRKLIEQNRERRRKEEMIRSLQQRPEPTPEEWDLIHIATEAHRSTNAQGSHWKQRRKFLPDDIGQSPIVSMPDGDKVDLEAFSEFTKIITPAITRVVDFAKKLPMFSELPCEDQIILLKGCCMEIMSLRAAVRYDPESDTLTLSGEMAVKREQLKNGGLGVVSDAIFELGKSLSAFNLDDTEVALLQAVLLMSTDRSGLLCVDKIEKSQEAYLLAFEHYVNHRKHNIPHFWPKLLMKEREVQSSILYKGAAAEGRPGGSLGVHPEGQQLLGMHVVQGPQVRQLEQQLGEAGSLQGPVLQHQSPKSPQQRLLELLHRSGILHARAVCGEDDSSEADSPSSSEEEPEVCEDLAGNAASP
smiles,measurement,setting,value
Cc1cccc(C)c1NC(=O)CC12CCCN1CCC2,outcome,[1],inactive
same,outcome,[2],inactive
same,outcome,[3],inactive
same,outcome,[4],inactive
same,outcome,[5],inactive
same,outcome,[6],inactive
NCCCC[C@H](N)C(=O)O,outcome,[1],inactive
same,outcome,[2],inactive
same,outcome,[3],inactive
same,outcome,[4],inactive
same,outcome,[6],inactive
CC(=O)CC(=O)c1ccccc1,outcome,[1],inactive
same,outcome,[2],inactive
same,outcome,[3],inactive
same,outcome,[4],inactive
same,outcome,[5],inactive
same,outcome,[6],inactive
CCCCN(CCCC)CCCOC(=O)c1ccc(N)cc1,outcome,[1],inactive
same,outcome,[2],inactive
same,outcome,[3],inactive
same,outcome,[4],inactive
same,outcome,[5],inactive
same,outcome,[6],inactive
CCN(CC)CCNC(=O)c1ccc(NC(C)=O)cc1,outcome,[1],inactive
same,outcome,[2],inactive
same,outcome,[3],inactive
same,outcome,[4],inactive
same,outcome,[5],inactive
same,outcome,[6],inactive
CO[Si](CCCCl)(OC)OC,outcome,[1],inactive
same,outcome,[2],inactive
same,outcome,[3],inactive
same,outcome,[4],inactive
same,outcome,[6],inactive
N[C@H](CO)C(=O)O,outcome,[1],inactive
same,outcome,[2],inactive
same,outcome,[3],inactive
same,outcome,[4],inactive
same,outcome,[5],inactive
same,outcome,[6],inactive
O=C(O)[C@@H]1[C@H]2C[C@H]3c4[nH]c5ccccc5c4CCN3C[C@@H]2CC[C@@H]1O,outcome,[1],inactive
same,outcome,[2],inactive
same,outcome,[3],inactive
same,outcome,[4],inactive
same,outcome,[6],inactive
Cn1nnc2c(C(N)=O)ncn2c1=O,outcome,[1],inactive
same,outcome,[2],inactive
same,outcome,[3],inactive
same,outcome,[4],inactive
same,outcome,[5],inactive
same,outcome,[6],inactive
CC(C)(C)C(=O)OCOC(=O)[C@@H]1N2C(=O)[C@@H](NC(=O)[C@H](N)c3ccccc3)[C@H]2SC1(C)C,outcome,[1],inactive
same,outcome,[2],inactive
same,outcome,[3],inactive
same,outcome,[4],inactive
same,outcome,[6],inactive
CCn1cc(C(=O)O)c(=O)c2cc(F)c(N3CCNCC3)nc21,outcome,[1],inactive
same,outcome,[2],inactive
same,outcome,[3],inactive
same,outcome,[4],inactive
same,outcome,[6],inactive
O=C1Nc2ccc([N+](=O)[O-])cc2C1=O,AC50,[1],74.4 µM (active)
same,outcome,[2],inactive
same,AC50,[3],85.2 µM (active)
same,AC50,[4],82.1 µM (active)
same,outcome,[5],inactive
same,AC50,[6],72.8 µM (active)
CCCc1ccc(C(=O)O)cc1,outcome,[1],inactive
same,outcome,[2],inactive
same,outcome,[3],inactive
same,outcome,[4],inactive
same,outcome,[5],inactive
same,outcome,[6],inactive
CC(C(=O)O)c1cccc(Oc2ccccc2)c1 (stereo not drawn),outcome,[1],inactive
same,outcome,[2],inactive
same,outcome,[3],inactive
same,outcome,[4],inactive
same,outcome,[5],inactive
same,outcome,[6],inactive
O=C(NCN1CCOCC1)c1cnccn1,outcome,[1],inactive
same,outcome,[2],inactive
same,outcome,[3],inactive
same,outcome,[4],inactive
same,outcome,[5],inactive
same,outcome,[6],inactive
NCC(=O)CCC(=O)O,outcome,[1],inactive
same,outcome,[2],inactive
same,outcome,[3],inactive
same,outcome,[4],inactive
same,outcome,[5],inactive
same,outcome,[6],inactive
same,AC50,[7],13.1 µM (active)
same,outcome,THRA (gene 7067),inactive
same,outcome,THRB (gene 7068) [8],inactive
same,outcome,THRB (gene 7068) [9],inactive
same,outcome,[10],inactive
COc1cc2c3cc1Oc1cc(ccc1O)C[C@@H]1c4c(cc(OC)c(O)c4Oc4ccc(cc4)C[C@@H]3N(C)CC2)CC[N+]1(C)C,outcome,[1],inactive
same,outcome,[2],inactive
same,outcome,[3],inactive
same,outcome,[4],inactive
same,outcome,[5],inactive
same,outcome,[6],inactive
CC1=C(/C=C/C(C)=C/C=C/C(C)=C/C(=O)Oc2c(C)c(C)c3c(c2C)CC[C@@](C)(CCC[C@H](C)CCC[C@H](C)CCCC(C)C)O3)C(C)(C)CCC1,outcome,[1],inactive
same,AC50,[2],42.8 µM (active)
same,outcome,[3],inactive
same,outcome,[4],inactive
same,outcome,[6],inactive
CCC(c1ccccc1)c1noc(CCN(CC)CC)n1 (stereo not drawn),outcome,[1],inactive
same,outcome,[2],inactive
same,outcome,[3],inactive
same,outcome,[4],inactive
same,outcome,[6],inactive
CC(C)(C)NCC(O)c1ccc(O)c(CO)n1 (stereo not drawn),outcome,[1],inactive
same,outcome,[2],inactive
same,outcome,[3],inactive
same,outcome,[4],inactive
same,outcome,[5],inactive
same,outcome,[6],inactive
O=Cc1c(Cl)cccc1Cl,outcome,[1],inactive
same,outcome,[2],inactive
same,outcome,[3],inactive
same,outcome,[4],inactive
same,outcome,[5],inactive
same,outcome,[6],inactive
CCCCC(O)c1ccccc1 (stereo not drawn),outcome,[1],inactive
same,AC50,[2],30.6 µM (active)
same,outcome,[3],inactive
same,outcome,[5],inactive
same,outcome,[6],inactive
CCS(=O)(=O)CCn1c([N+](=O)[O-])cnc1C,outcome,[1],inactive
same,outcome,[2],inactive
same,outcome,[3],inactive
same,outcome,[6],inactive
COC(=O)CCC(=O)CN,outcome,[1],inactive
same,outcome,[2],inactive
same,outcome,[3],inactive
same,outcome,[5],inactive
C[C@]1(Cn2ccnn2)[C@H](C(=O)O)N2C(=O)C[C@H]2S1(=O)=O,outcome,[1],inactive
same,outcome,[2],inactive
same,outcome,[3],inactive
same,outcome,[4],inactive
same,outcome,[6],inactive
N#Cc1cc2ccccc2c2ccccc12,outcome,[1],inactive
same,outcome,[2],inactive
same,outcome,[3],inactive
same,outcome,[4],inactive
same,outcome,[6],inactive
Clc1cc(Cl)c(Cl)nc1Cl,outcome,[1],inactive
same,outcome,[2],inactive
same,outcome,[3],inactive
same,outcome,[5],inactive
same,outcome,[6],inactive
CC=C(C)C(=O)OCCC(C)CCC=C(C)C (stereo not drawn),outcome,[1],inactive
same,outcome,[2],inactive
same,outcome,[11],inactive
O=C(Cl)c1ccc(F)c(Cl)c1,outcome,[1],inactive
same,outcome,[2],inactive
same,outcome,[11],inactive
